From PubChem
The list is not random: actives were taken first. Their share in the collection is about 4%.
CF NFkB block: inhibitors of PAF-induced NF-kB signaling, primary screen, cell-based, GFP fluorescence, uHTS | inhibition, % at 5 µM | actives 0.86% (n = 360,000) | KKLEB NF-kB-GFP reporter, GFP fluorescence overnight | AID 588850, 2011;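 active = at least 50% inhibition at 5 µM, scaled per plate between neutral and stimulator controls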;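 also: PAF is a Pseudomonas aeruginosa culture filtrate used as stimulus; plate controls were PAF-stimulated DMSO wells for no effect and unstimulated DMSO wells for full effect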
TROY signal inh: inhibitors of TROY-driven NF-kB signaling, primary screen, Q293 LMP1-TROYcd cells, NF-kB luciferase, uHTS. Q293 LMP1-TROYcd NF-kB luciferase reporter, 4 h. inhibition, % at 10 µM. actives 0.98% (n = 360,000). AID 1347056, 2019;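 active = compounds whose plate-normalised and pattern-corrected inhibition of the luciferase reporter signal at the single screening dose is 50% or more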
HIF-2a block: HIF-2a reporter inhibitors, primary screen, luminescence, 786-0 RCC cells; actives 0.72% (n = 360,000); 786-0 RCC cells HIF-2a reporter, luciferase luminescence, overnight; inhibition, % at 18.8 µM;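 active = inhibition of the luminescence signal of 40% or more relative to plate controls, in a single-dose primary screen at 18.75 µM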
Peg3 promoter: Peg3 promoter-driven luciferase inhibitors, primary screen, cell-based, HeLa, luciferase luminescence. HeLa PEG-Prom luciferase reporter, overnight. inhibition, % at 20 µM. actives 1.7% (n = 360,000). AID 588405, 2011;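 active = inhibition of at least 50% at 20 µM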
KKLEB cytotox: cytotoxicity in KKLEB CF airway cells, primary screen, cytotoxicity control for CF NF-kB inhibitor project, cell-based, uHTS, fluorescence assay plates; KKLEB CF airway cells viability, ATPlite luminescence, overnight; hits give low values; cells stimulated with P. aeruginosa culture filtrate; activity change (cytotoxicity), % at 5 µM; actives 0.36% (n = 360,000); AID 602141, 2011;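 active = corrected activity change at or below -50% at 5 µM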
TWEAK-Fn14 inh: inhibitors of TWEAK-Fn14 signaling, primary screen, luciferase reporter cells, uHTS. TWEAK-stimulated Fn14 reporter cells, luciferase luminescence, 8 h. inhibition, % at 10 µM. actives 2% (n = 360,000); in the data active = inhibition above about 50%
CF NFkB conf: inhibitors of PAF-induced NF-kB signaling, retest, confirmation, cell-based, GFP fluorescence, single concentration. shares compounds with CF NFkB block. KKLEB CF airway cells, overnight. inhibition, % at 5 µM. actives 64% (n = 1,300). AID 602472, 2012; in the data active = inhibition above about 40%;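 also: stimulus PAF is a Pseudomonas aeruginosa filtrate and not platelet activating factor; plate controls were DMSO wells with stimulus for no effect and unstimulated DMSO wells for full effect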
The depositor's hits bear a star; · = no result given.

SMILES	CF NFkB block	TROY signal inh	HIF-2a block	Peg3 promoter	KKLEB cytotox	TWEAK-Fn14 inh	CF NFkB conf
CCc1ccc([C@@H]2CC(=O)[C@@H]3CN(S(=O)(=O)c4ccccc4C)[C@H](c4ccc(Cl)cc4)C[C@@H]3N2S(=O)(=O)c2ccc(C)cc2)cc1	51*	7	3	5	-10	6	38
Cc1cccc(NC(=O)c2nc[nH]c2C(=O)NCCCNC(=O)c2[nH]cnc2C(=O)Nc2cccc(C)c2)c1	64*	16	5	93*	-25	33	79*
COc1cc(NC(=O)c2cc3ccccc3cc2OC)ccc1NC(=O)c1cccs1	59*	-4	-19	47	17	24	102*
Brc1ccc(-c2noc(-c3ccccn3)n2)o1	-11	-4	-144	-113	6	43	·
COc1ccc(Nc2nc(OC)nc(OC)n2)cc1	5	-3	-38	-14	-5	-6	·
COc1cc(CNC2CCCCCCC2)cc(Cl)c1OCC(N)=O	-12	9	20	2	14	13	·
Cc1ccc2c(c1)N(C(=O)CCC(=O)NCc1cccc(Cl)c1)CC(C)O2 (configuration not stated)	24	3	16	6	-11	6	·
CCOC(=O)Cn1cc(C#N)c2ccccc21	17	-1	11	3	-14	15	·
CCN(CC)c1ncnc2ccc(Br)cc12	71*	35	19	15	-17	50	40*
COc1cc(C(=O)N2CCN(Cc3ccccn3)CC2)cc(OC)c1OC	-5	1	14	-6	-2	3	·
CC(C)C[C@@H](CN1CCCC1CN1C(=S)NC[C@@H]1Cc1ccc(O)cc1)N1C[C@H](Cc2ccc(O)cc2)N(CC2CCCCCC2)C1=S (some centres not stated)	52*	15	-35	91*	0	42	61*
CN(Cc1ccccc1)C(=O)c1c[nH]c2ccc(S(=O)(=O)N3CCOCC3)cc2c1=O	-2	1	27	-64	7	11	·
C=C(C)[C@@H]1CCC2(C(=O)O)CC[C@]3(C)[C@H](CC[C@@H]4[C@@]5(C)CCC(=O)C(C)(C)[C@@H]5CC[C@]43C)[C@@H]12 (some centres not stated)	63*	-4	8	8	-17	51*	64*
O=C(O)c1cccc(N(CCO)CCO)c1	-2	-2	10	18	22	-7	·
N#CC(C#N)c1ccnc2ccccc12	58*	43	0	10	-14	59*	46*
Cc1ccn2c(NCc3ccccc3)c(-c3cccc(SC4CCCCC4)c3)nc2c1	15	-37	-64	-46	0	-27	·
COc1ccc(-n2nnnc2S(=O)(=O)Cc2ccc(C(=O)O)cc2)cc1	89*	20	12	37	-42	-7	91*
Cc1cccc(OCCCN2CCOCC2)c1C	-8	-11	-11	-32	0	-12	·
Cc1ccc2c(c1)c1c(n2CC(O)Cn2ccnc2C)C(=O)CCC1 (configuration not stated)	-6	5	-6	10	-16	-3	·
CCCn1c(-c2nonc2N)nc2ccccc21	66*	25	7	8	-28	31	61*
COC(=O)CSC(C)C(=O)Nc1nnc(C(C)C)s1 (configuration not stated)	-5	6	10	6	-12	-1	·
O=C(CNC(=O)N1CC(=O)Nc2ccccc21)NCc1ccc(F)cc1	-34	-11	5	12	5	-14	·
CN1CCC(OC(=O)c2cc3cc(Cl)cc(Cl)c3oc2=O)CC1	54*	6	25	40	6	77*	82*
COc1ccc(F)cc1S(=O)(=O)N1CCC2(CC1)OCCN2S(=O)(=O)c1cccs1	16	-18	15	-1	-16	-16	·
CCN1CCCC1CNC(=O)c1cc2c(C)nc3ccccc3c2o1 (configuration not stated)	7	7	3	15	-13	-16	·
SMILES	CF NFkB block	TROY signal inh	HIF-2a block	Peg3 promoter	KKLEB cytotox	TWEAK-Fn14 inh	CF NFkB conf
COc1ccc(Oc2cn[nH]c2-c2ccc(O)cc2O)cc1	14	·	-7	16	-3	13	·
CN(C)CCN(C(=O)c1cc(Cl)sc1Cl)c1nc2ccc(F)cc2s1	6	-28	-81	-71	8	-35	·
CC(C)(C)c1ccc(C(=O)O/N=C(\N)Cc2cccs2)cc1	61*	-26	-63	6	-21	-153	18
CCCN(CC)c1ncnc2[nH]ncc12	81*	40	14	16	6	67*	63*
C#Cc1cccc(Nc2nc(NC(C)C)nc3ccsc23)c1	50*	32	22	39	-20	53*	36
Nc1ncc(-c2ccccc2)c(-c2ccc(O)cc2O)n1	51*	25	12	43	-12	17	69*
CCS(=O)(=O)CCSc1nc2ccccc2o1	4	-11	7	2	-18	-8	·
COc1cc2c(cc1OC)C1c3ccc(OC)c(OC)c3OCC1(O)C2 (configuration not stated)	6	-4	6	5	-3	-2	·
CCN1CCN(Cc2ccc(NC(=O)c3ccc(C)c(NC(=O)c4cc(-c5ccc(Br)cc5)n[nH]4)c3)cc2C(F)(F)F)CC1	51*	6	-22	41	-25	-83	67*
O=C(c1c[nH]c2ccccc12)C(Cl)c1ccccc1 (configuration not stated)	63*	13	-30	10	-33	79*	42*
